Experiments:
Test in all cases: PBM binding z-score (relative to random genomic background probes); higher = stronger binding; sequences stand for … in GC…GCGATTGACAGCGTAGAATGAAGG
[1] = test system: RARb homodimer (NR concentration 270 nM)
In short: (§1)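 Ligand-free nuclear receptor dimers were applied to custom Agilent 4×180K protein-binding microarrays whose double-stranded probes carried direct-repeat seeds, single-nucleotide variants, half-site ablations and random human genomic background sequences in 34-nt variable regions. Incubation lasted 1 h. Binding z-scores were computed against the random background probes from regression-normalized fluorescence.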

[2] = test system: RARg:RXRa (NR concentration 270 nM, RXRa partner concentration 90 nM)
In short: as §1

[3] = test system: RARg homodimer (NR concentration 270 nM)
In short: as §1

[4] = test system: RXRa DBDmut IVT, anti-RXR (DBD mutation: RXRa K156A/R161A, NR concentration 90 nM)
In short: as §1

[5] = test system: THRa:RXRa (NR concentration 90 nM, RXRa partner concentration 90 nM)
In short: as §1

[6] = test system: THRa homodimer (NR concentration 90 nM)
In short: as §1

[7] = test system: VDR homodimer (NR concentration 270 nM)
In short: as §1

[8] = test system: RXRa homodimer (NR concentration 180 nM)
In short: as §1

[9] = test system: VDR:RXRa (NR concentration 270 nM, RXRa partner concentration 90 nM)
In short: as §1

GATACACGGTCAAGGCCAGAGTACGCGTATTGAT
PBM binding z-score [1]: 1.73 | PBM binding z-score [2]: 1.54 | PBM binding z-score [3]: 2.53 | PBM binding z-score [4]: -0.0133 | PBM binding z-score [5]: 0.429 | PBM binding z-score [6]: -0.515 | PBM binding z-score [7]: 0.324

TCTCGGAGGACACGAAACGTCAGAGCTCGACATC
PBM binding z-score [1]: 0.176 | PBM binding z-score [3]: 1.27 | PBM binding z-score [4]: 0.694 | PBM binding z-score [8]: 0.0278 | PBM binding z-score [5]: 1.1 | PBM binding z-score [6]: 0.276 | PBM binding z-score [9]: -0.163 | PBM binding z-score [7]: -0.34

GATACAGGGTCAGCTAGAGGGCAGAGTATGGAAA
PBM binding z-score [1]: 4.04 | PBM binding z-score [3]: 5.53 | PBM binding z-score [4]: 1.71 | PBM binding z-score [8]: 4.61 | PBM binding z-score [5]: 3.18 | PBM binding z-score [6]: 1.05 | PBM binding z-score [9]: 4.22 | PBM binding z-score [7]: 1.68

TCTGCTATGTCAACGATGGTCAGCTAATCTGCTA
PBM binding z-score [1]: 0.0556 | PBM binding z-score [3]: 0.346 | PBM binding z-score [4]: 0.208 | PBM binding z-score [8]: -0.181 | PBM binding z-score [5]: -0.297 | PBM binding z-score [6]: -1.24 | PBM binding z-score [9]: -0.405 | PBM binding z-score [7]: -1.12

TATACAGGGTCAAAGGGCAGAGTACGAATGTCGA
PBM binding z-score [1]: 4.22 | PBM binding z-score [2]: 6.33 | PBM binding z-score [3]: 5.48 | PBM binding z-score [4]: 3.14 | PBM binding z-score [5]: 3.98 | PBM binding z-score [6]: 1.48 | PBM binding z-score [7]: 3.82

TAGCCTAGGTCATGCGGGCCAGCATAGTGTCGGC
PBM binding z-score [1]: 2.9 | PBM binding z-score [3]: 4.27 | PBM binding z-score [4]: 0.374 | PBM binding z-score [8]: 3.13 | PBM binding z-score [5]: 3 | PBM binding z-score [6]: 0.747 | PBM binding z-score [9]: 2.7 | PBM binding z-score [7]: 0.502

CCTCGGAGGTCAGAAGGTCAGAGCTGTCCGCTTT
PBM binding z-score [1]: 5.21 | PBM binding z-score [3]: 7.12 | PBM binding z-score [4]: 2.31 | PBM binding z-score [8]: 6.44 | PBM binding z-score [5]: 3.41 | PBM binding z-score [6]: 0.451 | PBM binding z-score [9]: 4.38 | PBM binding z-score [7]: 1.47

ATCGAAAGGTCGAAAGTGAGTATACCCACCCGAA
PBM binding z-score [1]: 1.74 | PBM binding z-score [3]: 3.15 | PBM binding z-score [4]: 1.22 | PBM binding z-score [8]: 3.52 | PBM binding z-score [5]: 1.51 | PBM binding z-score [6]: -0.286 | PBM binding z-score [9]: 2.18 | PBM binding z-score [7]: 0.782

TAGCATAGGTCATGCGGGCCAGTATAGTGTCGGC
PBM binding z-score [1]: 3.46 | PBM binding z-score [2]: 4.99 | PBM binding z-score [3]: 4.91 | PBM binding z-score [4]: 0.439 | PBM binding z-score [5]: 2.55 | PBM binding z-score [6]: -0.558 | PBM binding z-score [7]: 0.259

TCTCGGAGGACACGAAGGTCAGCGCTTTCCAGAG
PBM binding z-score [1]: 3.93 | PBM binding z-score [3]: 4.24 | PBM binding z-score [4]: 0.82 | PBM binding z-score [8]: 2.38 | PBM binding z-score [5]: 3.23 | PBM binding z-score [6]: 1.21 | PBM binding z-score [7]: 1.46

TCGAGTAGGTTAGGGGGGCATTCAGGGATGAAGA
PBM binding z-score [1]: 2.58 | PBM binding z-score [3]: 2.54 | PBM binding z-score [4]: 2.58 | PBM binding z-score [8]: 2.32 | PBM binding z-score [5]: 3.86 | PBM binding z-score [6]: 2.28 | PBM binding z-score [9]: 3.91 | PBM binding z-score [7]: 3.28

ATCGAATGGTCGAGGTGAGTATAGAGAAAGGGAA
PBM binding z-score [1]: 0.319 | PBM binding z-score [3]: 0.76 | PBM binding z-score [4]: -0.577 | PBM binding z-score [8]: 0.118 | PBM binding z-score [5]: 0.936 | PBM binding z-score [6]: 0.55 | PBM binding z-score [9]: -0.226 | PBM binding z-score [7]: -0.57

TCTGCTGGGTCAACGATGGTCAGCTAATCTGCTA
PBM binding z-score [1]: 2.96 | PBM binding z-score [3]: 4.31 | PBM binding z-score [4]: 0.782 | PBM binding z-score [8]: 2.58 | PBM binding z-score [5]: 2.65 | PBM binding z-score [6]: -0.44 | PBM binding z-score [9]: 1.62 | PBM binding z-score [7]: -0.395

GCTCGGAGGACAAGGTCAGGGCTTTGTCCGTAGA
PBM binding z-score [1]: 3.31 | PBM binding z-score [3]: 4.39 | PBM binding z-score [4]: 0.229 | PBM binding z-score [8]: 3.18 | PBM binding z-score [5]: 3.22 | PBM binding z-score [6]: 1.75 | PBM binding z-score [9]: 1.64 | PBM binding z-score [7]: 0.358

CCTTACGGGTAACTCCAGGTTATAGCATCGGAGT
PBM binding z-score [1]: 0.239 | PBM binding z-score [3]: 0.528 | PBM binding z-score [4]: -0.483 | PBM binding z-score [8]: 0.381 | PBM binding z-score [5]: 3.22 | PBM binding z-score [6]: 0.292 | PBM binding z-score [9]: 0.375 | PBM binding z-score [7]: 0.21

GATACAGGGTCAGCTAGAGGTCAGAGTATGGAAA
PBM binding z-score [1]: 5.26 | PBM binding z-score [3]: 7.07 | PBM binding z-score [4]: 1.95 | PBM binding z-score [8]: 7.42 | PBM binding z-score [5]: 4.49 | PBM binding z-score [6]: 1.85 | PBM binding z-score [7]: 3.45

TCTAGTTGGTCATGGAGGTCACACACGACGGGTA
PBM binding z-score [1]: 4.43 | PBM binding z-score [2]: 4.86 | PBM binding z-score [3]: 5.01 | PBM binding z-score [4]: 1.01 | PBM binding z-score [5]: 3.61 | PBM binding z-score [6]: 2.8 | PBM binding z-score [7]: 3.38

CGAACTAGGTCATCGAGGACAGTGAATACATTGA
PBM binding z-score [1]: 3.3 | PBM binding z-score [3]: 5.19 | PBM binding z-score [4]: 2.23 | PBM binding z-score [8]: 3.01 | PBM binding z-score [5]: 4.11 | PBM binding z-score [6]: 2.51 | PBM binding z-score [9]: 6.12 | PBM binding z-score [7]: 2.73

CCTACTGGGCCAAAGGACATTGATTCCAATGCTC
PBM binding z-score [1]: 0.475 | PBM binding z-score [3]: 0.664 | PBM binding z-score [4]: -0.27 | PBM binding z-score [8]: 0.166 | PBM binding z-score [5]: -0.11 | PBM binding z-score [6]: -0.145 | PBM binding z-score [9]: -0.439 | PBM binding z-score [7]: -0.13

CAAACTAGGTCACAGAGGTTAAAGTCCGTGCGTA
PBM binding z-score [1]: 4.34 | PBM binding z-score [2]: 5.36 | PBM binding z-score [3]: 5.64 | PBM binding z-score [4]: 2.38 | PBM binding z-score [5]: 4.12 | PBM binding z-score [6]: 2.1 | PBM binding z-score [7]: 3.13

GCTGCTAGGTCATGTTGGTCAGCTAACGGGTACG
PBM binding z-score [1]: 3.21 | PBM binding z-score [3]: 4.33 | PBM binding z-score [4]: 1.85 | PBM binding z-score [8]: 2.51 | PBM binding z-score [5]: 2.83 | PBM binding z-score [6]: 1.39 | PBM binding z-score [9]: 2.15 | PBM binding z-score [7]: 1.44

GCTGCTAGGTCAACTGAGGGTCAGCTAAAGCTCG
PBM binding z-score [1]: 5.18 | PBM binding z-score [3]: 6.85 | PBM binding z-score [4]: 1.67 | PBM binding z-score [8]: 4.59 | PBM binding z-score [5]: 4.16 | PBM binding z-score [6]: 1.47 | PBM binding z-score [9]: 4.26 | PBM binding z-score [7]: 1.36

ATCGTAAGGTCGTGAGGTGAGTATACAGAAAGGC
PBM binding z-score [1]: 2.41 | PBM binding z-score [3]: 2.71 | PBM binding z-score [4]: 2.09 | PBM binding z-score [8]: 3.5 | PBM binding z-score [5]: 3.65 | PBM binding z-score [6]: 2.95 | PBM binding z-score [9]: 2.8 | PBM binding z-score [7]: 1.45

ATATGTAGGTTACGTCCGGGTCATTCAGGCTATG
PBM binding z-score [1]: 3.02 | PBM binding z-score [2]: 4.03 | PBM binding z-score [3]: 2.34 | PBM binding z-score [4]: 1.06 | PBM binding z-score [5]: 4.01 | PBM binding z-score [6]: 2.88 | PBM binding z-score [7]: 2.91

ATCTCTAGGTAACAAGGTCAGTGAAAGAGAGGAC
PBM binding z-score [1]: 3.49 | PBM binding z-score [3]: 3.28 | PBM binding z-score [4]: 0.451 | PBM binding z-score [8]: 2.26 | PBM binding z-score [5]: 3.07 | PBM binding z-score [6]: 2.37 | PBM binding z-score [9]: 2.12 | PBM binding z-score [7]: 1.78

GCTAGTAGGTCAGTAAAAGGTCACACACCGGTCG
PBM binding z-score [1]: 6.06 | PBM binding z-score [3]: 7.14 | PBM binding z-score [4]: 0.784 | PBM binding z-score [8]: 6.4 | PBM binding z-score [5]: 4.27 | PBM binding z-score [6]: 1.97 | PBM binding z-score [9]: 4.99 | PBM binding z-score [7]: 2.37

TAGCCTAGGTCATTGGGCTAGTATAGTACGCATC
PBM binding z-score [1]: 2.59 | PBM binding z-score [3]: 4.2 | PBM binding z-score [4]: 1.47 | PBM binding z-score [8]: 2.84 | PBM binding z-score [5]: 2.71 | PBM binding z-score [6]: 0.251 | PBM binding z-score [7]: 0.989

TCTGCTTGGTCAACGATGGTCAGCTAATCTGCTA
PBM binding z-score [1]: 0.448 | PBM binding z-score [3]: 0.624 | PBM binding z-score [4]: -0.0435 | PBM binding z-score [8]: 0.237 | PBM binding z-score [5]: 0.139 | PBM binding z-score [6]: -1.13 | PBM binding z-score [7]: -1.09
